Assay results reported in the GenesisPotency data set.
Hit rate of the full screen: of about 1,300 compounds, about 35 (3%) were called active. Not shown: some 48% with an inconclusive outcome. The call rests on the fitted dose curve; in most records, active means well fitted inhibition curve with a large enough effect; inconclusive means small, poorly fitted or top-dose-only effect, or effect the other way; inactive means flat fitted curve, though single readings scatter. Shown is part of a subset that was picked to be rich in actives.

Each compound was assayed against T1, ATP-dependent 6-phosphofructokinase, Trypanosoma brucei brucei (UniProt O15648) (assay: qHTS Validation Assay to Find Inhibitors of T. brucei phosphofructokinase (AID 485368)).
T1 sequence (whole entry): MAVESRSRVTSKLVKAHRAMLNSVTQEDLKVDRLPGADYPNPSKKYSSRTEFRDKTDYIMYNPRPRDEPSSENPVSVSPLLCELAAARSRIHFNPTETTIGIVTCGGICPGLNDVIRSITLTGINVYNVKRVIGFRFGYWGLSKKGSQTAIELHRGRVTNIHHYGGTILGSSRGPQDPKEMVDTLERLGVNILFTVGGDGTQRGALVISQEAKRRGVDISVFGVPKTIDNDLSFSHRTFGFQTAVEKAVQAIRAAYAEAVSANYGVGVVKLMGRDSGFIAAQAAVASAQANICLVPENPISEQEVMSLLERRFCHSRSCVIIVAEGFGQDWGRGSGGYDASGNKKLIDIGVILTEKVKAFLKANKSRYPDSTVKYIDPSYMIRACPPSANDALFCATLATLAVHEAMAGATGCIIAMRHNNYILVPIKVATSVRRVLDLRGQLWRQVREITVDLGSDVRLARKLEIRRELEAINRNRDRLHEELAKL

SMILES | outcome
N.N.[Cl][Pt][Cl] | active
